# Screening data deposited in PubChem BioAssay by National Center for Advancing Translational Sciences (NCATS).
# Sampled rows, rich in hits. Any-hit rate of the full collection: about 2.8%.
# POLB inh = blocks human DNA polymerase beta activity; Pol beta primer extension/strand displacement, fluorescence kinetic; actives 1.3% (n = 340,000); Potency, µM (series often up to 114 µM), hits mostly inhibitors; P06746; AID 485314
#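 Curves were derived by four-parameter Hill fits of normalized qHTS data. The kinetic fluorescent primer-extension read was taken at 0 and 10 min after 50 nM substrate, following a 15 min room-temperature preincubation of 10 nM enzyme with compounds.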
# WRN inhibitor = blocks human WRN helicase | Q14191 | WRN helicase unwinding, fluorescent forked duplex, kinetic | Potency, µM (titrated, usually from 114 µM), usual class: inhibitors | actives 0.46% (n = 360,000) | AID 651768; further: nearly all actives have a fitted effect of over 55% in size
#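 Kinetic red-fluorescence monitoring (525/598 nm) tracks WRN helicase activity after 100 nM fluorophore-quencher forked duplex and 2 mM ATP are added to 20 nM enzyme pretreated 15 min at room temperature with compound.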
# Pol eta inh-1 = blocks human DNA polymerase eta activity. recombinant Pol eta, fluorescent DNA replication assay. actives 1.2% (n = 390,000). Potency, µM (top dose mostly 114 µM), hits mostly inhibitors. Q9Y253
#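 Pol eta (10 nM) was preincubated with compounds for 15 min at room temperature, after which fluorescent replication substrate (50 nM final) was added to start the reaction. Fluorescence was read kinetically at 0 and 10 min.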
# PI5P4Ka inh = PI5P4K alpha (human) kinase inhibition; max response, %; AID 652105; actives 1.2% (n = 330,000); P48426; PI5P4Kalpha enzyme, ADP-Glo luminescence, 60 min; active compounds read low; active means max response of -50% or lower; inconclusive means between -30% and -50%; inactive means -30% or higher; further: value at the top dose of about 77 µM
#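 Single end-point luminescence (ADP-Glo) quantified ADP from PI5P4Kalpha turnover; ATP 5 microM final, 1 h at RT, 0.1% CHAPS and 0.28 mM EGTA in HEPES pH 7.4.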
# POLI inh = inhibitors of human DNA polymerase iota; Pol iota fluorescent replication assay, 10 min; Potency, µM (doses to about 115 µM), usual class: inhibitors; actives 1% (n = 390,000)
#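 Fluorescent replication assay read twice, at 0 min and 10 min after adding 50 nM (final) substrate. Enzyme (10 nM) and compounds were first incubated 15 min at room temperature; enzyme-free buffer wells were negative controls.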
# Pol kappa inh-1 = blocks human DNA polymerase kappa activity; Q9UBT6; purified Pol kappa, fluorescent DNA synthesis assay, 10 min; Potency, µM (titrated, usually from 107 µM), usual class: inhibitors; actives 0.53% (n = 400,000)
# Target sequence (Q9UBT6 whole entry, looked up): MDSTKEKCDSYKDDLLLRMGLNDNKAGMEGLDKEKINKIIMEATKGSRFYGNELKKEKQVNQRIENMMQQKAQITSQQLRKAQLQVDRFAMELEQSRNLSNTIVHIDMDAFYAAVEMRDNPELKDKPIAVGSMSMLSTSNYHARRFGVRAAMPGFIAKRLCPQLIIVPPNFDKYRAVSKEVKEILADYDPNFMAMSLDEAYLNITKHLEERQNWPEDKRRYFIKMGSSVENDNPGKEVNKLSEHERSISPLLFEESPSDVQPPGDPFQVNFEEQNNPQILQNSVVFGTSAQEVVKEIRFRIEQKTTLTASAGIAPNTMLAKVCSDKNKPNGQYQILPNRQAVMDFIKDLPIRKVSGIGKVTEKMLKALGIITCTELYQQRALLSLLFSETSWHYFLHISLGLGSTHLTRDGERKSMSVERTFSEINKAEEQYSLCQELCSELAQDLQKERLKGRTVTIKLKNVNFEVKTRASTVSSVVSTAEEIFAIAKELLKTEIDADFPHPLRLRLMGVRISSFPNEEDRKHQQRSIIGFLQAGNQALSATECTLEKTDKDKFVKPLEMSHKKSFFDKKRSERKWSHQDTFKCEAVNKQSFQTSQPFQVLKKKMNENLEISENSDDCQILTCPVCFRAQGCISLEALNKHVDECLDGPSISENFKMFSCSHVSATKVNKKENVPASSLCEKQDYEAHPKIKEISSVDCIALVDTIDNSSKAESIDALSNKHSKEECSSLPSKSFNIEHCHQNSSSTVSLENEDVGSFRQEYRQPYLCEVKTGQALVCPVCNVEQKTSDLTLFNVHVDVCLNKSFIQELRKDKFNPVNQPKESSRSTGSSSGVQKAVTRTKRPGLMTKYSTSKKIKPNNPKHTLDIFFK
#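 Fluorescent qHTS in 1536-well format: enzyme (10 nM) and compound sat 15 min at room temperature before 50 nM substrate (final) was added. Signal taken at 0 and 10 min; no-enzyme buffer wells were negative controls.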
# GALK confirm = galactokinase (human) inhibition, confirmation. shares compounds with Pol eta inh-1. purified GALK, Kinase-Glo ATP depletion luminescence. Potency, µM (titrated, usually from 115 µM), most hits filed as inhibitors. actives 70% (n = 150). AID 2015
# Redox cycling = redox cycling activity in phenol red-HRP assay; shares compounds with Pol eta inh-1; Phenol red-HRP H2O2 redox cycling, absorbance 600 nm; Potency, µM (titrated, usually from 115 µM), actives largely listed as inhibitors; actives 40% (n = 150); AID 2035
# HEK293 tox = counter-screen for GALK inhibitors: HEK293 cell cytotoxicity | AID 2547 | HEK-293 viability, ATP luminescence (CellTiter-Glo), 24/48 h | shares compounds with Pol eta inh-1 | actives 10% (n = 170) | Potency, µM (series often up to 46.1 µM), usual class: inhibitors
# Pol kappa inh-2 = confirmation of human DNA polymerase kappa inhibitors. shares compounds with Pol eta inh-1. purified Pol-kappa, fluorescent strand-displacement substrate. Potency, µM, hits mostly inhibitors. actives 76% (n = 920)
# Pol eta inh-2 = confirmation of human DNA polymerase eta inhibitors. shares compounds with Pol eta inh-1. Pol eta primer extension, TAMRA/BHQ fluorescence, 10 min. Potency, µM, most hits filed as inhibitors. actives 64% (n = 2,600)
# Hits are given with their value; . = inactive; ? = inconclusive; / = not tested or not shown; ! = not confirmed by another sample; [ ] = remark or other dose. Unless noted, the call rests on the fitted dose curve; in most records, active means well fitted curve in the direction sought with a large enough effect; inconclusive means small, poorly fitted or top-dose-only effect, or another doubt; inactive means no such curve, though single readings can be large; an effect the other way counts as inactive or inconclusive.
SMILES,POLB inh,WRN inhibitor,Pol eta inh-1,PI5P4Ka inh,POLI inh,Pol kappa inh-1,Pol eta inh-2,others
COc1cc(/C=C2/C(=O)NN(c3ccc(C)c(Cl)c3)C2=O)cc([N+](=O)[O-])c1O,35µM,?,28µM,-67,.,.,85,
CCC(C)NC(=O)c1ccc2nc(CCc3ccccc3)oc2c1 (stereo unspecified),.,/,.,/,.,.,/,
COc1ccc(C(=O)Nc2nc(OCC(F)(F)F)cnc2/C=C\c2ccccc2)c(OC)c1,/,.,/,.,/,/,/,
COc1ccc(/C=C/C(=O)O)cc1S(=O)(=O)N1CCCCC1,?,.,.,.,.,.,/,
O=C(Nc1c(Cl)cc([N+](=O)[O-])cc1Cl)c1cc(Cl)cc(Cl)c1O,/,/,/,/,.,.,/,
CC(=C/C(=O)O)/C=C/c1ccco1,?,.[11.6 µM],?,.,89µM,?,?,
CN(Cc1ccccc1)C(=O)C1CCN(S(=O)(=O)c2ccc3nc4c(c(C(=O)O)c3c2)CCCC4)CC1,28.2µM!,.[11.6 µM],28.2µM,.,?,79.4µM,?,
CCOc1ccc(C(=O)Nc2cc(NC(=O)c3ccc(OCC)c(Cl)c3)cc(C(=O)O)c2)cc1Cl,18µM,.[11.6 µM],32µM,.,?,.,/,Pol kappa inh-2=21
O=C(O)c1ccc(-n2ncc(Cl)c(Cl)c2=O)cc1,/,.[11.6 µM],22µM,.,/,/,48,Pol kappa inh-2=30
COc1ccccc1/C=C1/SC(=O)N(CCC(=O)Nc2ccc(S(=O)(=O)Nc3nccs3)cc2)C1=O,?,?,20µM,.,50.1µM,.,?,
O=C(O)/C=C/C(=O)N1Cc2cc3ccccc3nc2C1,?,?,50µM,.,?,?,76,
O=C(O)Cc1sc(N/N=C\c2ccccc2)nc1-c1ccccc1,.,.[11.6 µM],40µM,?,?,.,48,Pol kappa inh-2=27
Cc1[nH]n(-c2ncc(-c3ccccc3)s2)c(=O)c1C(c1ccc(Cl)cc1)C(C#N)C#N (stereo unspecified),32µM,?,28µM,?,?,?,?,
COc1ccc(C(=O)NCC(=O)OCC(=O)Nc2sccc2C#N)cc1OC,?,.,50µM,-58,.,?,?,
CC(C)OC(=O)c1ccc(N2C(=O)C3CC=CCC3C2=O)cc1 (stereo unspecified),.,.,.,.,.,.,/,
COc1cc(/C=C2/C(=N)N3C(=NC2=O)SN=C3S(=O)(=O)C(C)C)ccc1OS(=O)(=O)c1ccccc1,?,/,/,/,/,/,/,GALK confirm=?;Redox cycling=.;HEK293 tox=.
CCOC(=O)C1=C(C)NC(=O)/C1=C\N(C)C,?,.,.,.,.,.,/,
COc1ccc(/C=C2\SC(=S)N(NC(=O)c3ccncc3)C2=O)cc1OC,.,/,/,/,/,/,/,
CC(=O)Nc1ccc2nc(NC(=O)COc3ccccc3C)sc2c1,.,.,.,.,.,.,/,
O=C(N/N=C/c1cc(Cl)cc([N+](=O)[O-])c1O)c1ccccc1NS(=O)(=O)c1cccs1,.,.[11.6 µM],?,.,?,.,?,
O=C(Nc1ccc(S(=O)(=O)Nc2ncccn2)cc1)C1=NN(c2ccccc2)C(=O)CC1,.,.[11.6 µM],35µM,.,?,.,67,
Cc1nc(Nc2nc3ccccc3o2)nc2c1CCCC2,/,/,/,/,/,/,/,HEK293 tox=.
O=C(N/N=C/c1ccc(-c2cccc([N+](=O)[O-])c2)o1)c1ccc([N+](=O)[O-])cc1,.,.,.,.,.,.,/,
CCOC(=O)c1c(C)[nH]c(C)c1S(=O)(=O)N1CCCC(C(=O)N2CCN(c3cccc(C)c3C)CC2)C1 (stereo unspecified),.,/,.,/,.,.,/,
COC(=O)CNC(=O)c1ccc(NS(=O)(=O)c2cc([N+](=O)[O-])ccc2Cl)cc1,?,.[11.6 µM],31.6µM,.,?,.,75.7,
SMILES,POLB inh,WRN inhibitor,Pol eta inh-1,PI5P4Ka inh,POLI inh,Pol kappa inh-1,Pol eta inh-2,others
CCOc1ccc(NC(=O)CCC(=O)N/N=C(\C)c2cccs2)cc1,.,.,.,.,.,.,/,
CC(=O)c1cccc(NC(=O)CN2C(=O)C(=O)N(Cc3ccco3)C2=O)c1,/,.,14µM,.,50µM,?,?,
O=C1C(Cl)=C(NCCN2CCOCC2)C(=O)c2ccccc21,.,.,.,.,.,.,/,
COc1ccccc1N1C(=N)S/C(=C\c2ccc(-c3ccccc3C(=O)O)o2)C1=O,79µM,28µM,14µM,?,20µM,50µM,30,Pol kappa inh-2=19
Cc1cc2oc(C(=O)Nc3sc4c(c3C(=O)NCc3ccco3)CCC4)cc(=O)c2cc1C,?,/,50µM,/,?,?,?,Pol kappa inh-2=?
O=C(O)c1ccc(COc2ccc3ccccc3c2)o1,.,.,.,.,?,.,/,
CC1=C(C(=O)Nc2ccccc2)C(c2ccccn2)n2nc(SCc3ccccc3)nc2N1 (stereo unspecified),.,/,.,/,.,.,/,
C=CCN1C(=O)/C(=C\C=C2\N(C)c3ccccc3C2(C)C)SC1=S,?,?,?,.,?,.,/,
CC(C)c1ccc(NS(=O)(=O)c2ccc3[nH]cc(C(=O)NCC4CCCO4)c(=O)c3c2)cc1 (stereo unspecified),32µM,/,89µM,/,79µM,.,?,Pol kappa inh-2=38
O=C(c1cccc(Cl)c1)N(Cc1ccco1)C1CCS(=O)(=O)C1 (stereo unspecified),.,.,.,.,.,.,/,
COc1ccc(C(=O)/C=C/c2ccsc2)cc1CSCC(=O)O,35µM,?,20µM,.,13µM,.,76,
CN(C)c1ccc(/C=C/c2ccnc3ccc([N+](=O)[O-])cc23)cc1,/,/,/,/,?,.,/,
COC(=O)c1ccc(C)c(NC(=O)CSc2sc3c(O)cc(=O)[nH]c3c2C#N)c1,35µM,?,10µM,-64,13µM,22µM,?,Pol kappa inh-2=?
CC(=O)N=C1SC2CS(=O)(=O)CC2N1c1ccc(-c2nc3ccc(C)cc3s2)cc1 (stereo unspecified),.,/,/,/,/,/,/,
CCOC(=O)c1ccc(-n2c(-c3ccc(C)cc3)c(C)n3c4c(=O)n(C)c(=O)n(C)c4nc23)cc1,.,/,.,/,.,.,/,
Cc1ccc(C(=O)NCC(=O)OCCCOC(=O)CNC(=O)c2ccc(C)cc2)cc1,/,.,.,.,.,.,/,
O=c1[nH]c2ccc(S(=O)(=O)N3CCN(S(=O)(=O)c4c(F)cccc4F)CC3)cc2[nH]c1=O,/,/,/,/,/,/,/,Pol kappa inh-2=53.2
